RGS8-Gao reg: modulates binding of RGS8 to human Galphao; P09471; multiplexed bead flow cytometry; actives lie on both sides; response (percent of control binding), % at 10 µM; hit rate 0.34% among 220,000; in the data active = response below about 60% or above about 140%; inactive = in between;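 note: Galphao activated as the GDP aluminium fluoride complex binding bead-coupled RGS8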
Target sequence (P09471 whole entry, looked up): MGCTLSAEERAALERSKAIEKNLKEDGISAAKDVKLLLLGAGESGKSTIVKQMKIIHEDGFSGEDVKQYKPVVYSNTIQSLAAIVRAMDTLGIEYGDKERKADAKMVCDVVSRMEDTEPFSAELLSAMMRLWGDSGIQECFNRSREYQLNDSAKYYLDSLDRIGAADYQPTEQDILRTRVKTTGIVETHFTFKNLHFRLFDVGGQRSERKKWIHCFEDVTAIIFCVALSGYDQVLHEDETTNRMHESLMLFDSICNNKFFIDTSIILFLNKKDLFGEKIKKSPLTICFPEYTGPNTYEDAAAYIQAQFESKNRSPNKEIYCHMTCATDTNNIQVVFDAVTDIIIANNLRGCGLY
GSH fluor: GSH bead compound fluorescence profile. fluorescence (KMESF) at 10 µM. AID 1776. hit rate 0.25% among 190,000. GSH beads flow cytometry, compound fluorescence 488/530 nm; active compounds read high; in the data active = fluorescence above about 89;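 note: glutathione beads carrying GST-tagged Bcl family fusion proteins plus one bare bead set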
RGS7-Gao reg: modulates binding of RGS7 to human Galphao; P09471; Multiplexed bead flow cytometry; actives lie on both sides; binding response (% of control), % at 10 µM; hit rate 0.35% among 220,000; in the data active = binding response below about 49% or above about 150%; inconclusive = no clear call, values can overlap the other calls; inactive = in between;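 note: fluorescent Galphao held in activated GDP-AlF4 state binding bead-coupled RGS7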
RGS4-Gao reg: human RGS4-Galphao interaction regulation. P09471. Multiplexed bead flow cytometry, RGS4-Galphao binding; actives lie on both sides. binding response (% of control), % at 10 µM. hit rate 0.33% among 220,000; in the data active = binding response below about 49% or above about 150%; inactive = in between;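 note: fluorescent Galphao activated with aluminum fluoride binding bead-coupled RGS4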
RGS16-Gao HTS: regulators of human RGS16-Galphao interaction. hit rate 0.38% among 220,000. O15492+P09471. binding response (% of control), % at 10 µM. bead-based flow cytometry RGS16-Galphao binding, fluorescence; actives lie on both sides;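 note: Galphao activated by GDP with aluminum fluoride before binding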
Avidin fluor: avidin bead compound fluorescence profile | Avidin beads, compound fluorescence 488/530 nm, flow cytometry; active compounds read high | AID 1775 | hit rate 0.38% among 220,000 | fluorescence (KMESF) at 10 µM; in the data active = fluorescence above about 47
RGS-Gao: RGS4-Galphao interaction regulator (human) | shares compounds with RGS16-Gao HTS | multiplexed bead flow cytometry, RGS–Galpha-o binding | RGS4–Galpha-o binding response, % at 10 µM | hit rate 99% among 1,600 | AID 1504;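 note: fluorescently labeled Galpha-o bound to GDP with aluminium fluoride binding biotinylated RGS beads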
Target sequence (P09471 whole entry, looked up): as above
Target sequence (P49798 whole entry, looked up): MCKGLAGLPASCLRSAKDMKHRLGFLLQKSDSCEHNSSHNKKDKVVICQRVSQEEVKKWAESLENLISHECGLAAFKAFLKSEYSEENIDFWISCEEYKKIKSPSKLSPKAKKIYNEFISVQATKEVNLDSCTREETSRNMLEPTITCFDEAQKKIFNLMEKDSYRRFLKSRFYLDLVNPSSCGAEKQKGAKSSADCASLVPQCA
Avidin counter: interferes with biotinylated probe binding to avidin beads; shares compounds with RGS16-Gao HTS; streptavidin beads, fluorescein-biotin binding, flow cytometry; inhibition, % at 10 µM; 1,700 tested, under 10 active; AID 1783;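 active = inhibition above 50%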;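 note: median green fluorescence of gated singlet beads compared with DMSO control wells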
RGS8-Gao confirm: confirmation of regulators of human RGS8-Galphao interaction; shares compounds with RGS16-Gao HTS; bead-based flow cytometry RGS8-Galphao binding, fluorescence; actives lie on both sides; binding response (% of control), % at 10 µM; hit rate 3% among 1,700; AID 1836; in the data active = binding response below about 72% or above about 130%; inactive = in between;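 note: Galphao activated as GDP AlF4 complex before binding bead RGS8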
RGS7-Gao confirm: confirmation of regulators of human RGS7-Galphao interaction | shares compounds with RGS16-Gao HTS | bead-based flow cytometry RGS7-Galphao binding; actives lie on both sides | response (percent of control binding), % at 10 µM | hit rate 7.8% among 1,700; in the data active = response below about 75% or above about 130%; inactive = in between;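 note: fluorescent Galphao activated with GDP and aluminum fluoride binding bead-coupled RGS7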
RGS16-Gao single: confirmation of regulators of human RGS16-Galphao interaction. shares compounds with RGS16-Gao HTS. bead-based flow cytometry, RGS16-Galphao binding; actives lie on both sides. response (% of control binding), % at 10 µM. hit rate 4% among 1,700. AID 1838; in the data active = response below about 74% or above about 130%; inactive = in between;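 note: Galphao activated as the GDP aluminium fluoride complex binding bead-coupled RGS16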
RGS4-Gao confirm: RGS4-Galphao interaction regulation, single point confirmation; shares compounds with RGS16-Gao HTS; RGS4-Galphao binding, multiplexed bead flow cytometry; actives lie on both sides; binding response (% of control), % at 10 µM; hit rate 4% among 1,700; AID 1840; in the data active = binding response below about 74% or above about 130%; inactive = in between
RGS19-Gao single: confirmation of regulators of human RGS19-Galphao interaction | shares compounds with RGS16-Gao HTS | bead-based flow cytometry RGS19-Galphao binding; actives lie on both sides | response (percent of control binding), % at 10 µM | hit rate 5% among 1,700; in the data active = response below about 50% or above about 160%; inactive = in between
Large screens that a line does not name were inactive (follow-up assays come after a bar, where shown); [ ] = another dose, or the depositor's remark. Compounds with a hit are over-represented: about 1.2% of the library has one in this group of screens. Unless noted, the rule behind the calls is not given here.

Cc1ccc(C(=O)C2Oc3ccccc3C3CC(c4ccc(C)cc4)=NN23)cc1 (stereo not drawn)	RGS8-Gao reg 57 | RGS-Gao 79 | Avidin counter inactive | RGS8-Gao confirm inactive | RGS7-Gao confirm inactive | RGS16-Gao single inactive | RGS4-Gao confirm inactive | RGS19-Gao single inactive
CC(C)N1CCc2c(sc(NC(=O)c3ccc(S(=O)(=O)N4CCc5ccccc54)cc3)c2C(N)=O)C1	RGS7-Gao reg 153.2[activator] | RGS-Gao 147.5
CSc1nnnn1-c1c(C)cccc1C	RGS7-Gao reg inconclusive (no result: GSH fluor)
Oc1ccccc1-n1c(-c2ccccc2)ccc1-c1ccccc1	RGS7-Gao reg inconclusive (no result: GSH fluor)
NC(=O)[C@@H]1CCNc2c(I)cc([N+](=O)[O-])cc2C(=O)N[C@@H](CCC(=O)O)C(=O)N[C@@H](CO)C(=O)N1	RGS16-Gao HTS 404[activator] | RGS-Gao 108
CC[n+]1c(/C=C2\C=C(C)CC(C)(C)C2)sc2ccccc21	none
O=C(CSc1ccccn1)c1ccc(F)cc1	none
COc1ccc(OS(=O)(=O)c2c(C)noc2C)cc1	RGS7-Gao reg inconclusive (no result: GSH fluor)
O=C(c1cnccn1)N(Cc1cccs1)C1(C(=O)NC2CCCC2)CCCCC1	none
Cc1cc(NC(=O)CN2C(=O)NC3(CCC(C)CC3)C2=O)no1 (stereo not drawn)	RGS8-Gao reg 23, RGS7-Gao reg 23, RGS4-Gao reg 24 | Avidin counter inactive | RGS8-Gao confirm inactive | RGS7-Gao confirm inactive | RGS16-Gao single inactive | RGS4-Gao confirm inactive | RGS19-Gao single inactive
O=C(N/N=C/c1ccc(N2CCOCC2)cc1)C1CC1	none
Cc1ccc(-n2c(C)n[nH]c2=S)cc1	RGS16-Gao HTS 183[activator] | RGS-Gao 115 | Avidin counter inactive | RGS8-Gao confirm inactive | RGS7-Gao confirm 130[activator] | RGS16-Gao single inactive | RGS4-Gao confirm inactive | RGS19-Gao single inactive
COc1ccc(N2CCN(c3nc4ccccc4n3CC(=O)c3ccccc3)CC2)cc1	RGS7-Gao reg 165[activator], Avidin fluor 76 | RGS-Gao 108 | Avidin counter inactive | RGS8-Gao confirm inactive | RGS7-Gao confirm inactive | RGS16-Gao single inactive | RGS4-Gao confirm inactive | RGS19-Gao single inactive
Cc1ccccc1-n1c(=O)c(C#N)cc2c(=O)n3ccccc3nc21	none
CCn1c2ccccc2c2cc(NC(=O)CSc3nnnn3-c3ccccc3)ccc21	none (no result: RGS8-Gao reg, RGS7-Gao reg, RGS4-Gao reg, RGS16-Gao HTS, Avidin fluor) | Avidin counter inactive | RGS8-Gao confirm inactive | RGS7-Gao confirm inactive | RGS16-Gao single inactive | RGS4-Gao confirm inactive | RGS19-Gao single inactive
CCS(=O)(=O)c1nc(S(=O)(=O)c2ccc(Cl)cc2)c(NCCOC)s1	none
O=C(O)CCSc1ncnc2sc(-c3ccccc3)cc12	RGS7-Gao reg inconclusive, RGS4-Gao reg 262[activator], RGS16-Gao HTS 236[activator], Avidin fluor 86 (no result: GSH fluor) | Avidin counter inactive | RGS8-Gao confirm inactive | RGS7-Gao confirm inactive | RGS16-Gao single inactive | RGS4-Gao confirm inactive | RGS19-Gao single inactive
CCNC(=O)c1cc2ccccc2o1	RGS8-Gao reg 16, RGS7-Gao reg 15, RGS4-Gao reg 10, RGS16-Gao HTS 11 | Avidin counter inactive | RGS8-Gao confirm inactive | RGS7-Gao confirm inactive | RGS16-Gao single inactive | RGS4-Gao confirm inactive | RGS19-Gao single inactive
CC(C)c1ccc(NNC(=O)C2CCC2)cc1	RGS7-Gao reg inconclusive (no result: GSH fluor)
Cn1c(SCC(=O)NCCN2C(=O)CSC2=O)nnc1-c1ccccc1	RGS7-Gao reg 213[activator], Avidin fluor 138 | RGS-Gao 124 | Avidin counter inactive | RGS8-Gao confirm inactive | RGS7-Gao confirm inactive | RGS16-Gao single inactive | RGS4-Gao confirm inactive | RGS19-Gao single inactive
COc1cc(/C=N/NC(=O)C(N)=O)ccc1OCC(=O)N1C(C)CCCC1C (stereo not drawn)	none
N#Cc1ccc(NC(=O)Nc2cccc(C#N)c2)cc1	RGS7-Gao reg inconclusive (no result: GSH fluor)
Cc1nn(-c2ccccc2)c2nc(-c3cccs3)cc(C(=O)NN)c12	RGS7-Gao reg 198[activator], Avidin fluor 82 | RGS-Gao 115 | Avidin counter inactive | RGS8-Gao confirm inactive | RGS7-Gao confirm inactive | RGS16-Gao single inactive | RGS4-Gao confirm inactive | RGS19-Gao single inactive
O=C1CSC(=Nc2ccc(Cl)cc2)N1Cc1cccnc1	RGS8-Gao reg 55, RGS7-Gao reg inconclusive, RGS4-Gao reg 5.3, RGS16-Gao HTS 19 (no result: GSH fluor) | Avidin counter inactive | RGS8-Gao confirm inactive | RGS7-Gao confirm inactive | RGS16-Gao single inactive | RGS4-Gao confirm inactive | RGS19-Gao single inactive
Cc1ccc(N(CCC#N)C(=O)CCl)cc1C	RGS16-Gao HTS 21 | RGS-Gao 95 | Avidin counter inactive | RGS8-Gao confirm inactive | RGS7-Gao confirm inactive | RGS16-Gao single inactive | RGS4-Gao confirm inactive | RGS19-Gao single inactive
CCOC(=O)c1ccc(N2C(=O)CC(N3CCN(C/C=C/c4ccccc4)CC3)C2=O)cc1 (stereo not drawn)	RGS8-Gao reg 153[activator] | RGS-Gao 134 | Avidin counter inactive | RGS8-Gao confirm inactive | RGS7-Gao confirm inactive | RGS16-Gao single inactive | RGS4-Gao confirm inactive | RGS19-Gao single inactive
Cc1cccc(N2CCN(C(=O)/C=C/c3cccs3)CC2)c1C	none
CCOC(=O)c1sc(NC(=O)C(C)Sc2nc(N)cc(=O)[nH]2)nc1C (stereo not drawn)	none
COc1ccc(CN(C)C2c3ccccc3-c3ccccc32)cc1	RGS16-Gao HTS 186[activator] | RGS-Gao 114 | Avidin counter inactive | RGS8-Gao confirm inactive | RGS7-Gao confirm inactive | RGS16-Gao single inactive | RGS4-Gao confirm inactive | RGS19-Gao single inactive
Cc1nn(CC2CC2)c(=O)n1-c1ccccc1	none
